# Bioassay records (PubChem BioAssay)
# RGS4-Gao reg – modulates binding of RGS4 to human Galphao; P09471; Multiplexed bead flow cytometry; actives lie on both sides; binding response (% of control), % at 10 µM; 220,000 compounds, 0.33% hits; in the data active means binding response below about 49% or above about 150%; inactive means in between;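 further: fluorescent Galphao activated with aluminum fluoride binding bead-coupled RGS4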
# GSH fluor – compound fluoresces at 488/530 nm on GSH beads; 190,000 compounds, 0.25% hits; fluorescence (KMESF) at 10 µM; GSH beads flow cytometry, compound fluorescence 488/530 nm; hits give high values; in the data active means fluorescence above about 89;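 further: glutathione beads carrying GST-tagged Bcl family fusion proteins plus one bare bead set; values are compound well signal with DMSO vehicle wells as background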
# RGS7-Gao reg – human RGS7-Galphao interaction regulation. P09471. Multiplexed bead flow cytometry, RGS7-Galphao binding; actives lie on both sides. binding response (% of control), % at 10 µM. 220,000 compounds, 0.35% hits; in the data active means binding response below about 49% or above about 150%; inconclusive means no clear call, values can overlap the other calls; inactive means in between;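 further: fluorescent Galphao held in activated GDP-AlF4 state binding bead-coupled RGS7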
# Avidin bead fluor – avidin bead compound fluorescence profile | Avidin beads, compound fluorescence 488/530 nm, flow cytometry; hits give high values | fluorescence (KMESF) at 10 µM | 220,000 compounds, 0.38% hits; in the data active means fluorescence above about 47
# RGS8-Gao – modulates binding of RGS8 to human Galphao | AID 1423 | 220,000 compounds, 0.34% hits | multiplexed bead flow cytometry; actives lie on both sides | response (percent of control binding), % at 10 µM | P09471; in the data active means response below about 60% or above about 140%; inactive means in between;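 further: Galphao activated as the GDP aluminium fluoride complex binding bead-coupled RGS8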
# RGS16-Gao HTS – modulates binding between human RGS16 and Galphao. O15492+P09471. bead-based flow cytometry RGS16-Galphao binding, fluorescence; actives lie on both sides. binding response (% of control), % at 10 µM. 220,000 compounds, 0.38% hits. AID 1441;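 further: Galphao activated by GDP with aluminum fluoride before binding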
# Target sequence (O15492 whole entry, looked up): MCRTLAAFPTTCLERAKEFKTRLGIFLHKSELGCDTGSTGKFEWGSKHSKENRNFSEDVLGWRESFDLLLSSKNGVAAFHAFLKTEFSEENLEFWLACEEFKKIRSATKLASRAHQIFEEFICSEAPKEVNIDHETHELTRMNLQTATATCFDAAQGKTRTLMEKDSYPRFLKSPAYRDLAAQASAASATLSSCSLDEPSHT
# Target sequence (P09471 whole entry, looked up): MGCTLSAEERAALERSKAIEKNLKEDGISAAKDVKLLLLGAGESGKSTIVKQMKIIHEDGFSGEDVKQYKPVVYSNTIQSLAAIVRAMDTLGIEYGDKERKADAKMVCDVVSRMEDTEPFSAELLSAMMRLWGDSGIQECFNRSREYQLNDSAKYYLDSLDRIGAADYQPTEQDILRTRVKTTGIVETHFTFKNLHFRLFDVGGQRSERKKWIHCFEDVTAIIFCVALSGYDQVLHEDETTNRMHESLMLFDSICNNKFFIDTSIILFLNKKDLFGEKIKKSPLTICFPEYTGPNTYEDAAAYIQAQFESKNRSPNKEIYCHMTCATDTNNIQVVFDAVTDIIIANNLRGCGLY
# RGS-Gao – RGS4-Galphao interaction regulator (human). 1,600 compounds, 99% hits. multiplexed bead flow cytometry, RGS–Galpha-o binding. AID 1504. RGS4–Galpha-o binding response, % at 10 µM. shares compounds with RGS16-Gao HTS;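 further: fluorescently labeled Galpha-o bound to GDP with aluminium fluoride binding biotinylated RGS beads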
# Biotin-avidin – interferes with biotinylated probe binding to avidin beads; shares compounds with RGS16-Gao HTS; 1,700 tested, under 10 active; streptavidin beads, fluorescein-biotin binding, flow cytometry; AID 1783; inhibition, % at 10 µM;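 active means inhibition above 50%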;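 further: median green fluorescence of gated singlet beads compared with DMSO control wells; 0% = DMSO wells and 100% = complete loss of bead fluorescence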
# RGS8-Gao single – confirmation of regulators of human RGS8-Galphao interaction; shares compounds with RGS16-Gao HTS; bead-based flow cytometry RGS8-Galphao binding, fluorescence; actives lie on both sides; binding response (% of control), % at 10 µM; 1,700 compounds, 3% hits; AID 1836; in the data active means binding response below about 72% or above about 130%; inactive means in between;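 further: Galphao activated as GDP AlF4 complex before binding bead RGS8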
# RGS7-Gao confirm – confirmation of regulators of human RGS7-Galphao interaction | shares compounds with RGS16-Gao HTS | bead-based flow cytometry RGS7-Galphao binding; actives lie on both sides | response (percent of control binding), % at 10 µM | 1,700 compounds, 7.8% hits | AID 1837; in the data active means response below about 75% or above about 130%; inactive means in between;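 further: fluorescent Galphao activated with GDP and aluminum fluoride binding bead-coupled RGS7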
# RGS16-Gao conf – RGS16-Galphao interaction regulation, single point confirmation | shares compounds with RGS16-Gao HTS | response (% of control binding), % at 10 µM | 1,700 compounds, 4% hits | bead-based flow cytometry, RGS16-Galphao binding; actives lie on both sides; in the data active means response below about 74% or above about 130%; inactive means in between;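 further: Galphao activated as the GDP aluminium fluoride complex binding bead-coupled RGS16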
# RGS4-Gao single – RGS4-Galphao interaction regulation, single point confirmation; shares compounds with RGS16-Gao HTS; RGS4-Galphao binding, multiplexed bead flow cytometry; actives lie on both sides; binding response (% of control), % at 10 µM; 1,700 compounds, 4% hits; AID 1840; in the data active means binding response below about 74% or above about 130%; inactive means in between
# RGS19-Gao single – confirmation of regulators of human RGS19-Galphao interaction. 1,700 compounds, 5% hits. response (percent of control binding), % at 10 µM. shares compounds with RGS16-Gao HTS. bead-based flow cytometry RGS19-Galphao binding; actives lie on both sides; in the data active means response below about 50% or above about 160%; inactive means in between;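 further: 100% = no compound control and 0% = blank background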
# The depositor's hits bear a star; ? = inconclusive; . = no result given; [ ] = another dose, or the depositor's remark. Hits are enriched below; roughly 1.2% of the tested compounds scored in any of these assays. Unless noted, how the calls were made is not given here.
SMILES,RGS4-Gao reg,GSH fluor,RGS7-Gao reg,Avidin bead fluor,RGS8-Gao,RGS16-Gao HTS,RGS-Gao,Biotin-avidin,RGS8-Gao single,RGS7-Gao confirm,RGS16-Gao conf,RGS4-Gao single,RGS19-Gao single
O=C(Oc1ccc(C(=S)N2CCC(O)CC2)cc1)c1ccc(Cl)cc1,97,10,100,7,97,96,.,.,.,.,.,.,.
COc1cccc(NC(=O)Nc2nnc(-c3ccccc3SCc3ccccc3)s2)c1,105,9,101,7,105,106,.,.,.,.,.,.,.
CN(C)S(=O)(=O)c1cccc(NC(=S)NN=C(Cc2ccccc2)Cc2ccccc2)c1,91,13,51,6,54*,101,91*,1,101,104,102,107,98
CCOC(CNC(=O)c1cccn2c(=O)c3cc(Cl)ccc3nc12)OCC,52,18,48*,4,71,54,52*,0,101,99,102,98,106
CCCSc1nc(C)c(CC(=O)OCC)c(=O)[nH]1,98,48,104,8,102,99,.,.,.,.,.,.,.
CCOC(=O)Nc1ccc2c(c1)OCO2,101,20,102,39,103,100,.,.,.,.,.,.,.
CSC1=NSC2=NC(=O)/C(=C/c3coc4ccc(O)cc4c3=O)C(=N)N12,97,15,92,13,96,97,.,.,.,.,.,.,.
O=C(O)/C=C/c1ccccc1Oc1ccccc1,162*[activator],30,154*[activator],88*,138,184,.,0,98,96,98,96,97
CCC1S/C(=N/N=C/c2ccco2)N(Cc2ccccc2)C1=O (stereo not drawn),.,.,.,.,.,.,.,-1,101,105,101,102,118
O=c1c2ccccc2sn1-c1ccc(S(=O)(=O)N2CCCC2)cc1,92,9,89,4,31*,-3.0*,92*,1,59*,85,40*,91,8.6*
CS(=O)(=O)N(CC(=O)Nc1cccnc1)c1ccc2c(c1)OCO2,.,17,.,.,.,.,.,4,92,80,84,87,78
Nc1ccc(-c2nc3c(Cl)cc(N)cc3[nH]2)cc1,78,2,26*,1,63,89,78*,1,103,100,107,101,128
CCNCc1nc2cc(Cl)ccc2c(=O)[nH]1,85,15,94,6,87,75,.,.,.,.,.,.,.
NC(=NC1CCCCC1)c1ccc(Cl)cc1,117,14,195*[activator],42,90,101,117*,2,103,97,102,101,118
